SMILES strings stand for the structures. Records with an inconclusive call do not appear. The source made the active and inactive calls. The calls were made as follows: active = hit-call score of the fitted dose curve at least 0.9, where 1 is the maximum; inconclusive = response in the unintended direction; inactive = score below 0.9.

This test in a line: ATG_XTT_Cytotoxicity: Cytotoxicity Assessment in the Attagene TRANS-FACTORIAL HepG2 Assay (AID 2283584).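 As to AC50: XTT signal for cell number as viability in transfected HepG2 cells; cells exposed to compound for 24 h before reading; active means loss of viability signal versus DMSO baseline.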 The procedure, abridged: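 24 h chemical exposure of reporter-transfected HepG2; XTT signal loss vs DMSO indicates cytotoxicity.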
Consider `CC1(C)O[C@@H]2C[C@H]3[C@@H]4C[C@H](F)C5=CC(=O)C=C[C@]5(C)[C@@]4(F)[C@@H](O)C[C@]3(C)[C@]2(C(=O)CO)O1`, for which the outcome was inactive.

With `COc1ccc(NC(C)=O)cc1N`, the result was inactive.

With `CCCCCCCCCCCCCCCC[n+]1ccccc1`, the half-maximal activity concentration (AC50) (commonly the concentration at which the activity in the assay is half-maximal) is 26.6 µM (active).

Turning to `C[Si](C)(C)O[Si](O)(O)O`, the call was inactive.

As to `O=S(=O)(O)c1cc(S(=O)(=O)O)c2ccc3c(S(=O)(=O)O)cc(S(=O)(=O)O)c4ccc1c2c43`, the molecule was called inactive.

`C=CC(=O)OCCOC1C2CCC1C1CC=CC12` (configuration not stated): the outcome was inactive.

`CC(=O)CC(N)=O`: the outcome was inactive.

As to `CC1(C)[C@H]2CC[C@]1(C)C(=O)C2`, the call was inactive.

With `Clc1nc2ccccc2s1`, the molecule was called inactive.

Regarding `CCOc1nc(F)cc2nc(S(=O)(=O)Nc3c(Cl)cccc3C(=O)OC)nn12`, the call was inactive.

Take `CCCCCCCCCCc1ccccc1`: the outcome was inactive.

Regarding `CC(C)(C)C1CCCCC1=O` (configuration not stated), the result was inactive.

In the case of `C=CC(C)(CCC=C(C)C)OC(=O)CC(C)C` (configuration not stated), the call was inactive.

In the case of `CCCC(C)CCC(C)=O` (configuration not stated), the call was inactive.

As to `O=C(O)C(c1ccc(Cl)cc1)c1ccc(Cl)cc1`, the outcome was inactive.

Take `C=C(C)C(=O)OCCOc1ccccc1`: the result was inactive.

As to `C=C(C)CCO`, the outcome was inactive.

In the case of `CC(C)C(=O)C(C)C`, the call was inactive.

Consider `COCCCOCCCOC`, for which the molecule was classed as inactive.

For the molecule `CCc1c(C(=O)O)c(=O)cnn1-c1ccc(Cl)cc1`, the call was inactive.

For `O=C1Nc2ccccc2C1(c1ccc(O)cc1)c1ccc(O)cc1`, the call was inactive.

For `O=c1c2ccccc2oc2ccccc12`, the result was inactive.

For the molecule `c1cc(C(c2ccc(OCC3CO3)cc2)C(c2ccc(OCC3CO3)cc2)c2ccc(OCC3CO3)cc2)ccc1OCC1CO1` (configuration not stated), the molecule was called inactive.

In the case of `Cc1ccc2oc(=O)ccc2c1`, the result was inactive.

In the case of `Cc1ccc(OC(=O)CC(C)C)cc1`, the call was inactive.

Turning to `C=CC(=O)OCC(Br)CBr` (configuration not stated), the call was inactive.

Turning to `CC[C@H]1OC(=O)[C@H](C)[C@@H](O[C@H]2C[C@@](C)(OC)[C@@H](O)[C@H](C)O2)[C@H](C)[C@@H](O[C@@H]2O[C@H](C)C[C@H](N(C)C)[C@H]2O)[C@](C)(O)C[C@@H](C)C(=NOCOCCOC)[C@H](C)[C@@H](O)[C@]1(C)O`, the molecule was classed as inactive.

As for `O=C1CCC(=O)N1Cl`, the call was inactive.

For `CC(C)=CC1CC(C)CCO1` (configuration not stated), the molecule was called inactive.

Turning to `CCCCCCCC(C)=O`, the molecule was called inactive.

As for `CC(C)(C)c1n[nH]c(=O)n(N)c1=O`, the outcome was inactive.

In the case of `NC(=O)C1CO1` (configuration not stated), the result was inactive.

Take `c1ccc2c(c1)ccc1ncccc12`: the call was inactive.

With `COC(=O)c1ccccc1OC`, the outcome was inactive.

Regarding `Nc1ccc2cc3ccccc3cc2c1`, the outcome was inactive.

Take `O=CC1CC1`: the molecule was called inactive.

Turning to `CC(=O)OC1C2(C)CCC(C2)C1(C)C` (configuration not stated), the call was inactive.

The values above are taken from PubChem BioAssay (EPA / NIEHS).
